Results: PubChem BioAssay AID1274 (Emory University Molecular Libraries Screening Center, 2008)
About 1,100 (0.5%) of roughly 220,000 compounds were called active.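 The calls were made as follows: active = inhibition above about 30% (limit read from the data); inactive = the rest.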 The entries come from a sample that favours actives as a whole.

molecular target: Neutrophil cytosol factor 1 (Homo sapiens) (UniProt P14598); experiment: p47phox/p22phox peptide binding inhibitors, primary screen, biochemical, uHTS, NADPH oxidase regulatory subunit (AID 1274); conditions: fluorescence polarization, 2 h, at 24.7 µM, stronger effect = higher value;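 also: 0% = p47phox with labelled peptide and 100% = labelled peptide alone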
Sequence (P14598 whole entry, looked up): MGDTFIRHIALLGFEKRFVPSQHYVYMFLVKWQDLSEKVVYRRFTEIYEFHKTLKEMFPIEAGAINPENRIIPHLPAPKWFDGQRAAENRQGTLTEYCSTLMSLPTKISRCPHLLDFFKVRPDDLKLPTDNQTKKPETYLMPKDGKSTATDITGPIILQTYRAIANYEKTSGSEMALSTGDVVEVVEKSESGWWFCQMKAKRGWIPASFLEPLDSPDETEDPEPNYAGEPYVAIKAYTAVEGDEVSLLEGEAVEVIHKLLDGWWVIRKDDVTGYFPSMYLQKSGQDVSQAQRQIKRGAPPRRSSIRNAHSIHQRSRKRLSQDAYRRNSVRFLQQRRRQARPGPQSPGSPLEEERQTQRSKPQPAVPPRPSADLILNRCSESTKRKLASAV

inhibition, active:
O=C(c1cccc(C(=O)N2CCc3ccccc32)n1)N1CCc2ccccc21 45.6%
Oc1ccc2ccccc2c1N=Nc1nccs1 59.9%
CN1/C(=C\C=C2\N=C(c3ccc(F)cc3)OC2=O)C(C)(C)c2ccccc21 149%
COc1ccc(N2CC(C)Cn3c2nc2c3c(=O)n(Cc3ccccc3F)c(=O)n2C)c(OC)c1 (stereo not drawn) 58.5%
Cc1ccc(C)c2[nH]c(=O)c(CN(Cc3cccnc3)C(=S)NCc3ccco3)cc12 40.3%
O=C(NN1C(=O)C2C(C1=O)C1C=CC2C12CC2)c1ccccc1Cl (stereo not drawn) 43.4%
COC(=O)CSc1nccc(-c2cccs2)n1 57.9%
COCCOC(=O)c1sc(=S)n(CCOC)c1N 46.2%
Cc1cc(C)n2nc(SCC(=O)NC(=O)NCc3ccco3)nc2n1 65.5%
CC(Oc1ccc(-c2ccccc2)c(F)c1)c1ccn(S(=O)(=O)c2cccc3ccccc23)n1 (stereo not drawn) 30.5%
CCN1CCN(C(c2cccnc2)c2cc(Cl)c3cccnc3c2O)CC1 (stereo not drawn) 38.2%
O=C(NCCCN1CCCCCC1)c1ccc(N2CCCC2=O)cc1 31.1%
CSCCNCc1cn(-c2ccc(F)cc2F)nc1-c1ccccc1C 30.6%

inhibition, inactive:
COc1cccc(-c2nc3cc(C)ccc3o2)c1 -18%
O=S1(=O)CC/C(=N\Nc2ccc(F)cc2)c2ccsc21 -3.38%
Oc1oc(-c2ccccc2Br)nc1/C=N/c1ccccn1 -6.08%
CC(=O)Nc1cccc(Oc2cc(C#N)c(C#N)cc2N2CCOCC2)c1 -5.37%
COc1ccc(N2C(=O)C(Cc3ccccc3)NC2=S)cc1 (stereo not drawn) -10.2%
C=CCN1C=C2C(=O)C(C)(OC(=O)CCc3ccccc3)C(=O)C=C2C=C1c1ccc(C#N)cc1 (stereo not drawn) -11.9%
COc1cc(C(=O)NCc2ccc3c(c2)cc(C)n3C)cc(OC)c1OC 1.37%
Cc1ccc(S(=O)(=O)NNC(=S)NC(C)(C)C)cc1 -8.25%
CC1CN(S(=O)(=O)c2ccc(C(=O)Nc3sccc3C(N)=O)cc2)CC(C)O1 (stereo not drawn) -4.8%
Cc1ccc(-c2nn(-c3cccc(F)c3)cc2CNCCc2ccncc2)o1 -21.2%
O=C(NCc1cc(C(F)(F)F)cc(C(F)(F)F)c1)C1CC(c2cccc(F)c2)=NO1 (stereo not drawn) -5.46%
N#CC1=C(N)N(c2ccccc2)C2=C(C(=O)CCC2)C1c1ccccc1 (stereo not drawn) -23.4%
CCOC(=O)N1CCN(C(c2cccnc2)c2ccc3cccnc3c2O)CC1 (stereo not drawn) 6.02%
O=C(O)C1=C[C@H](c2cccs2)C[C@H](OCCCCO)O1 -14.3%
COCCn1c(SCC(=O)Nc2cc(OC)ccc2OC)nc2c(c1=O)SC(C)C2 (stereo not drawn) -1.72%
Cc1cc(C)n(Cc2cnc(N3CCOCC3)s2)n1 -9.55%
CC(C)OCCCNc1nc2c(c(=O)n(Cc3ccccc3F)c(=O)n2C)n1C -4.4%
COC(=O)c1sc(=S)n(-c2ccccc2)c1N 0.99%
N#C/C(=C/c1ccc(-c2ccccc2[N+](=O)[O-])o1)C(=O)NCCN1CCCCC1 2.84%
O=S(=O)(NN=C1CCCCCCC1)c1ccc(Br)cc1 -8.52%
COc1ccccc1OCCNC(=O)c1cc([N+](=O)[O-])cc([N+](=O)[O-])c1 5.08%
CCOC(=O)Cn1nnnc1C 6.81%
Cc1nn(Cc2ccccc2)c(C)c1C(=O)NCCN1C(=O)S/C(=C\c2ccc(F)cc2)C1=O 19.6%
CCNC(=S)N1CCC(c2nc3cc(C)c(C)cc3[nH]2)CC1 -2.83%
N=C(N)SCc1cccc2ccccc12 -8.51%
O=C(O)C1CCN(C(=O)c2cc(F)cc3c2OCOC3)CC1 -5.96%
CCOC(=O)CC1C(=O)NCCN1c1nc2c(C)cccn2c(=O)c1/C=C1\SC(=S)N(C(C)CC)C1=O (stereo not drawn) -73.3%
CN1CCC(=NNC(=O)CN(c2cccc(Cl)c2)S(C)(=O)=O)CC1 6.83%
O=C(NCc1ccco1)C1CCCN1S(=O)(=O)c1ccccc1C(F)(F)F (stereo not drawn) -2.26%
CC1CCC(NC(=O)c2ccc(N3CCCC3=O)cc2)CC1 (stereo not drawn) -4.19%
CCN(CC)CCn1cnc2c1c(=O)n(CCOC(=O)c1cc(OC)c(OC)c(OC)c1)c(=O)n2C -17%
Cc1cc(C)c2nc(SCCC#N)nc(C)c2c1 1.52%
COc1ccc(NC(=S)SC)cc1OC -0.91%
O=C(/C=C/c1ccccc1)Nc1nnc(SCC(=O)c2ccc3ccccc3c2)s1 -19.6%
CC1=C(C)C(=O)OC(C(C)C2CCC3C4CC=C5CC(OC6OC(COC7OC(CO)C(O)C(O)C7O)C(O)C(O)C6O)CC(O)C5(C)C4CCC23C)C1 (stereo not drawn) -3.03%
O=C(Nc1ccccc1)N(Cc1cccnc1)Cc1ccco1 -9.87%
Oc1ccc2ccccc2c1C=Nc1ccccc1 -17.1%
CCc1ccccc1NC(=O)CSc1nnc(CCNC(=O)OC(C)(C)C)o1 -6.69%
COC(C[C@@H](O)[C@H](C)[C@H](O)COCc1ccccc1)OC -7.85%
CCN(C(=O)CN1CCN(Cc2ccccc2)CC1)c1c(N)n(Cc2ccccc2)c(=O)[nH]c1=O -14.8%
O=C(O)CCC(=O)Nc1ccc(N2CCOCC2)cc1 -1.84%
O=C(Cc1cccs1)Nc1nnc(SCc2ccc(F)cc2)s1 -11.1%
O=C(c1cnn2ccccc12)N1CCc2ccccc21 -1.85%
Cc1ccc2cc(CN(c3ccc(C)c(C)c3)S(C)(=O)=O)c(=O)[nH]c2c1 -7.6%
O=C1CC(c2ccccc2)=NN1c1ccc([N+](=O)[O-])cc1 -0.56%
CCCSc1ncccc1C(=O)O -1.29%
CC(=O)Oc1ccccc1C(=O)Nc1ncc([N+](=O)[O-])s1 -3.91%
Cc1ncn2cc(-c3ccc(Cl)cc3Cl)[nH]c(=O)c12 0.92%
O=[N+]([O-])c1cccc(-c2nnc3c4ccccc4c4ccccc4n23)c1 -1.55%
Oc1c(CN2CCN(c3ccc(F)cc3)CC2)cc(Cl)c2cccnc12 11.9%
